Consider four compounds from PubChem BioAssay.

The source made the active and inactive calls. Unless noted, the rule behind the calls is not given here.

Assay [1] deals with Wnt5a (protein binding on small-molecule microarray). The assay can be described thus: Wnt5a binders on small-molecule microarray, primary screen, biophysical, 635/667 nm fluorescence (AID 1142).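 Note: fluorescence read at 667 nm with signal to noise per printed feature.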 Conditions: 635 nm fluorescence, higher = more signal.
Assay [2] in a line: cell viability in Huh7 cells, primary screen, cytotoxicity control for HCV replication inhibitor project, CellTiter-Glo luminescence, basal, 48 h (AID 1143).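 Note: Huh7 hepatoma cells carrying a hepatitis C replication reporter with no stimulus; test concentration not given here.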 Conditions: Huh7 HCV replicon, higher = more signal, called active from +8 up or from −8 down. On the technique in general: In ATP-based viability assays light output follows the ATP content of the culture.
The nature of assay [3]: P. aeruginosa biofilm formation inhibitors, primary screen, PAO1 strain, BacTiter-Glo luminescence, LB-PBS (AID 1144). Conditions: 12 h, higher = more signal.
The nature of assay [4]: CREB reporter modulators without forskolin, primary screen, cell-based, PC12, CRE-LacZ reporter, unstimulated (AID 1145). Conditions: no forskolin, luminescence, 4.5 h, higher = more signal, called active from +8 up or from −8 down.
The nature of assay [5]: CREB reporter modulators under forskolin, primary screen, cell-based, PC12, CRE-LacZ reporter, forskolin-stimulated (AID 1146).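 Note: PC12 cells with 6xCRE LacZ reporter stimulated by forskolin 10 µM; beta-galactosidase reporter signal reflecting CREB driven transcription.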 Conditions: luminescence, 4.5 h, higher = more signal, called active from +8 up or from −8 down.
Assay [6] concerns the target Streptavidin (Streptomyces avidinii) (UniProt P22629). The assay can be described thus: streptavidin binders on small-molecule microarray, primary screen, artefact control for SMM compound annotation, biophysical, 635/667 nm fluorescence (AID 1147).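 Note: signal reflects streptavidin binding to arrayed compounds as a control protein.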 Conditions: streptavidin binding, higher = more signal.
The nature of assay [7]: small-molecule binders of probe aInhba, primary screen, biochemical, small-molecule microarray, 635/667 nm fluorescence (AID 1148).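 Note: score merges 667nm spot fluorescence with signal-to-noise for antibody binding to printed compounds.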 Conditions: higher = more signal.
In assay [8] the target is Torsin-1A (Homo sapiens) (UniProt O14656). Kind of assay: torsin A binders from cell lysate, primary screen, small-molecule microarray, wild-type, 635/667 nm (AID 1149). Conditions: COS7 hTOR1A-WT lysate, 635 nm fluorescence, higher = more signal.
For assay [9] the target is unchanged. The assay can be described thus: small-molecule binders of mutant TOR1A in lysate, primary screen, cell lysate, small-molecule microarray, COS7 lysate, 635/667 nm fluorescence (AID 1150).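 Note: score pools 667 nm emission and signal to noise measuring lysate protein binding.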 Conditions: COS7 hTOR1A mutant lysate, 635 nm fluorescence, higher = more signal.
The test system of assay [10] is Sonic hedgehog protein (Shh). The assay can be described thus: small-molecule binders of Shh protein, primary screen, biochemical, small-molecule microarray, 635/667 nm fluorescence (AID 1151).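 Note: Shh protein binding to compounds spotted on small-molecule microarray slides; score combines spot fluorescence intensity with signal-to-noise across triplicate slides.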 Conditions: small-molecule microarray binding, 635 nm fluorescence; higher = more signal.
A short description of assay [11]: E. coli DRC41 culture turbidity changes, primary screen, E. coli filamentation inducer project, strain DRC41, OD650, 48 h (AID 1152).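 Note: E. coli MC1000 strain DRC41 lacking acrAB efflux pump and sulA.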 Conditions: E. coli DRC41 (acrAB sulA), higher = more signal, called active from +8 up or from −8 down.
Assay [12] is described as follows: small-molecule binders of probe aLefty1, primary screen, biochemical, small-molecule microarray, 635/667 nm fluorescence (AID 1153).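 Note: score merges spot fluorescence with signal-to-noise ratio from the scanned slide images.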 Conditions: higher = more signal.
The nature of assay [13]: PSAC antagonists in infected red cells, primary screen, cell-based, P. falciparum Indochina, OD700, 1 h (AID 1154). Conditions: P. falciparum Indochina infected RBC osmotic lysis, higher = more signal, called active from +8 up or from −8 down.
Assay [14] in a line: PSAC antagonists in infected red cells, primary screen, cell-based, P. falciparum Indochina, OD700, 2 h (AID 1155).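 Note: lysis reports solute entry through the parasite surface anion channel PSAC; channel blockers reduce lysis of infected cells.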 Conditions: P. falciparum Indochina infected erythrocytes, osmotic lysis OD700; higher = more signal, called active from +8 up or from −8 down.
Assay [15] can be described thus: osmotic lysis modulators in infected erythrocytes, primary screen, PSAC antagonist project, cell-based, P. falciparum Indochina, OD700, 3 h (AID 1156). Conditions: higher = more signal, called active from +8 up or from −8 down.
The nature of assay [16]: PSAC antagonists in infected red cells, primary screen, cell-based, P. falciparum Indochina, OD700, 18 h (AID 1157). Conditions: P. falciparum Indochina infected erythrocytes, osmotic lysis OD700, 18 h; higher = more signal, called active from +8 up or from −8 down.
Assay [17] can be described thus: modulators of S6 phosphorylation in cells, primary screen, cell-based, A549, cytoblot, luminescence, serum-stimulated (AID 1158).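 Note: serum-stimulated A549 lung adenocarcinoma cells; signal is phosphorylated S6 detected by cytoblot immunostaining with HRP secondary.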 Conditions: A549 phospho-S6 cytoblot, 5 h, higher = more signal.
For assay [18], the target named is NADPH oxidase 2 (Homo sapiens) (UniProt P04839). Kind of assay: NOX2-dependent H2O2 signal modulators, primary screen, NOX inhibitor project, cell-based, HEK293-NOX2, PMA-stimulated, Amplex Red fluorescence (AID 1159). Note: test concentration not given here. Conditions: 45 min, higher = more signal, called active from +8 up or from −8 down.
The target in assay [19] is NADPH oxidase 4 (Homo sapiens) (UniProt Q9NPH5). The assay can be described thus: NOX4-dependent H2O2 signal modulators, primary screen, NOX inhibitor project, cell-based, HEK293-NOX4, tetracycline-induced, Amplex Red fluorescence (AID 1160). Conditions: 45 min, higher = more signal, called active from +8 up or from −8 down.
For assay [20], the target named is NADPH oxidase 5 (Homo sapiens) (UniProt Q96PH1). The assay can be described thus: NOX5-dependent H2O2 signal modulators, primary screen, NOX inhibitor project, cell-based, HEK293-NOX5, Amplex Red fluorescence (AID 1161). Conditions: HEK293-NOX5, ionomycin, 45 min, higher = more signal.
Sequence of NADPH oxidase 5 (Homo sapiens) (Q96PH1 whole entry, looked up): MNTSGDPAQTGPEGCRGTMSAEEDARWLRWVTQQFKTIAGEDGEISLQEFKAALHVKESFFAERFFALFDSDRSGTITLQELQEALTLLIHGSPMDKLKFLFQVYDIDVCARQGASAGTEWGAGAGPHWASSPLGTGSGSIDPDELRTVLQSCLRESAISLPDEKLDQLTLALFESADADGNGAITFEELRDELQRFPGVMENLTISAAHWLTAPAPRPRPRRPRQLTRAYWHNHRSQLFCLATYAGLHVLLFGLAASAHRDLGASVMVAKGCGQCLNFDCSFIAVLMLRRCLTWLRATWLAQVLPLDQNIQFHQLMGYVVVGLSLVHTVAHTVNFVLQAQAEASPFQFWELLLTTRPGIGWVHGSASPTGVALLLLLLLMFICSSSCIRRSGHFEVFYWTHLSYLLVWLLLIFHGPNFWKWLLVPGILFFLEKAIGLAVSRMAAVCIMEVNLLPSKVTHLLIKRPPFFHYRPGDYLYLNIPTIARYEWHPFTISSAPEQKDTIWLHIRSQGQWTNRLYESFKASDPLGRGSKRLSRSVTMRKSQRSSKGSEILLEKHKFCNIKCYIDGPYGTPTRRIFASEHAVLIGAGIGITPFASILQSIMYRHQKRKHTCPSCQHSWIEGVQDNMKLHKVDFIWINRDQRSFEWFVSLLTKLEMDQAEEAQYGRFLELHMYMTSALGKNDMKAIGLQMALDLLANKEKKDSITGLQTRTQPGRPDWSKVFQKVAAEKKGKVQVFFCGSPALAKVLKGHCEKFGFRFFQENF

Sequence of Streptavidin (Streptomyces avidinii) (P22629 whole entry, looked up): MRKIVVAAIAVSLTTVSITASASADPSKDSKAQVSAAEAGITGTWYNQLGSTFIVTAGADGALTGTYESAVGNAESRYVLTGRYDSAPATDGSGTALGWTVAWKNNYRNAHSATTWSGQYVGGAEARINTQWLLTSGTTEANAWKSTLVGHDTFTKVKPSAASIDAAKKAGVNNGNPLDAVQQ
Sequence of Torsin-1A (Homo sapiens) (O14656 whole entry, looked up): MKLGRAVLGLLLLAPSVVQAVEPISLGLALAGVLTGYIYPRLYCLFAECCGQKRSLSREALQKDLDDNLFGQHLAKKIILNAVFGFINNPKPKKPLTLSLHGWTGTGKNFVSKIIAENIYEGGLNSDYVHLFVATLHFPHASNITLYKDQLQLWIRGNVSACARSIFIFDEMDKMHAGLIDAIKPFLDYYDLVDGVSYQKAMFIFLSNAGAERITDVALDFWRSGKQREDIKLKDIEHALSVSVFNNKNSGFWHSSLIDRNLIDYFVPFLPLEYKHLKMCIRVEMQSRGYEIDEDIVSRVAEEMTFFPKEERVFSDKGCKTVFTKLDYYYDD
Sequence of NADPH oxidase 4 (Homo sapiens) (Q9NPH5 whole entry, looked up): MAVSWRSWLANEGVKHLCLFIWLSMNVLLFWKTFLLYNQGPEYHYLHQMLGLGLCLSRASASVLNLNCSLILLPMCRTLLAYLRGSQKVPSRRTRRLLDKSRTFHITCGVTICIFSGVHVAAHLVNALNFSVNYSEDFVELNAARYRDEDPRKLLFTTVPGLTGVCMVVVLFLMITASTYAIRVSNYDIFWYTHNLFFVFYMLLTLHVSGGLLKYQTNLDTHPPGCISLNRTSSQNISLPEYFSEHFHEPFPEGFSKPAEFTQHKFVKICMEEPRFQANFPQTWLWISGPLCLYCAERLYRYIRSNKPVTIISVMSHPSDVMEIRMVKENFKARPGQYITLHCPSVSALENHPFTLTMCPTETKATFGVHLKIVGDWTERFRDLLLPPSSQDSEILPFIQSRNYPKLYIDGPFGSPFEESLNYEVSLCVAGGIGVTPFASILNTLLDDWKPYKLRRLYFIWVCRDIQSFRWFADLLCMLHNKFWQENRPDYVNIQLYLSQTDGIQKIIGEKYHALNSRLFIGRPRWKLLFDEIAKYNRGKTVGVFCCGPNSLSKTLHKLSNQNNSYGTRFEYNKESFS
Sequence of NADPH oxidase 2 (Homo sapiens) (P04839 whole entry, looked up): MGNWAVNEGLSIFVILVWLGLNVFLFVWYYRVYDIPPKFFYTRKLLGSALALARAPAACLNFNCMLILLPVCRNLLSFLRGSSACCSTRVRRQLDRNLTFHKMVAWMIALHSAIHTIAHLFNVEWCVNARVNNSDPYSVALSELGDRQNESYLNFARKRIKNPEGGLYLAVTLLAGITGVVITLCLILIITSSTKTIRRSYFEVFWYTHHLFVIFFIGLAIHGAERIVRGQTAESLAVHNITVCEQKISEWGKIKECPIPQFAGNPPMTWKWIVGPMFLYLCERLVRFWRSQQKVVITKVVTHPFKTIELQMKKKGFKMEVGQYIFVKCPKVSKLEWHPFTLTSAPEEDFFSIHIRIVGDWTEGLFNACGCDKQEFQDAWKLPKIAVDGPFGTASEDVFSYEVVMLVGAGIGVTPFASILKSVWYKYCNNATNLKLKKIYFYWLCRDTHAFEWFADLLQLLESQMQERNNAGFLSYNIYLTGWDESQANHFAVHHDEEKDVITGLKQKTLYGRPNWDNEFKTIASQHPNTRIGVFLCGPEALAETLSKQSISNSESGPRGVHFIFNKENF

Consider `CN1C2C=C(CCCO)C(C3C(=O)N(C(N)=O)C(=O)C32)C1C1CC1` (stereo not given), for which the composite z-score was -0.173 in [1]; -0.0742 in assay [6]; -0.0963 in [7]; 0.0337 with Torsin-1A (Homo sapiens) [8]; 0.143 with Torsin-1A (Homo sapiens) [9]; 0.316 in assay [10]. The composite z-score in [12] was -0.188. The z-score is -0.122 (inactive) in [2]; 0.57 (inactive) in [3]; 0.522 (inactive) in assay [4]; 0.373 (inactive) in assay [5]; -0.625 (inactive) in [11]; -0.234 (inactive) in [13]. The z-score is -0.0718 (inactive) in [14]; -0.624 (inactive) in assay [15]; -0.0366 (inactive) in assay [16]; -0.896 in [17]; 0.191 (inactive) in [18]; -0.07 (inactive) in [19]. In assay [20], this compound displayed a z-score of 0.257.
For `CS(=O)(=O)CCOC(=O)C1=CC(c2ccc(CO)cc2)=CC(C2CC2)N(Cc2sc3ccccc3c2Cl)C=C1C(=O)OCCS(C)(=O)=O` (stereo not given), the composite z-score in [1] was -0.0091; in [6], 1.95; in assay [7] it was 0.0843; with Torsin-1A (Homo sapiens) [8] it was 1.24; with Torsin-1A (Homo sapiens) [9], 1.31; in assay [10], 1.23. In assay [12], this compound showed a composite z-score of 0.141. Moreover, the z-score in [2] is -4.22 (inactive); in [3] it was -1.49 (inactive); in assay [4] it was 1.8 (inactive); in assay [5] it was -2.66 (inactive); in [11], -3.12 (inactive); in assay [13] it was 13.8 (active). Also, the z-score in [14] was 3.35 (inactive); in assay [15], 0.239 (inactive); in [16] it was 1.39 (inactive); in assay [17], 0.044; in [18], 0.932 (inactive); in assay [19], 0.186 (inactive). The compound also returned a z-score in assay [20] of -0.935.
For `CC1=C2[C@@H](CCc3ccccc3)OB(O)C[C@@H]2[C@@H]2C(=O)N(C)C(=O)[C@@H]2C1`, the composite z-score in assay [1] is 0.318; in assay [6] it was -0.0498; in [7], -0.252; with Torsin-1A (Homo sapiens) [8], -0.126; with Torsin-1A (Homo sapiens) [9], 0.355; in [10], 0.464. Besides, the composite z-score in [12] was determined as 0.035. Also, the z-score was -0.239 (inactive) in assay [2]; -0.294 (inactive) in assay [3]; -0.866 (inactive) in [4]; 0.829 (inactive) in assay [5]; -0.155 (inactive) in assay [11]; 1.45 (inactive) in assay [13]. For the same compound, the z-score is 0.454 (inactive) in [14]; -0.249 (inactive) in [15]; 0.255 (inactive) in assay [16]; -0.391 in assay [17]; 0.162 (inactive) in assay [18]; 0.234 (inactive) in [19]. In addition, the z-score in [20] is -0.54.
Turning to `CCCC#C[Si](O[C@H](CC)c1cn([C@H](C)c2ccccc2)nn1)(C(C)C)C(C)C`, the composite z-score is 0.0759 in assay [1]; -0.121 in assay [6]; 0.143 in [7]; 0.575 with Torsin-1A (Homo sapiens) [8]; 0.95 with Torsin-1A (Homo sapiens) [9]; 0.275 in assay [10]. This compound showed a composite z-score in [12] of 0.28. Further, the z-score is -0.746 (inactive) in assay [2]; -0.616 (inactive) in [3]; -0.621 (inactive) in assay [4]; -0.929 (inactive) in [5]; 2.53 (inactive) in assay [11]; 1.01 (inactive) in assay [13]. For the same compound, the z-score was 1.05 (inactive) in assay [14]; -0.302 (inactive) in assay [15]; 0.357 (inactive) in assay [16]; 0.364 in assay [17]; 0.177 (inactive) in [18]; 0.00728 (inactive) in assay [19]. In [20], the z-score was 0.7.
